# Screening data (PubChem)
# MARV entry inh = blocks Marburg virus binding to or entry into cells. Potency, µM (highest dose often 37.8 µM), for inactives: top-dose activity change, negative = inhibition, usual class: inhibitors. AID 540276. Marburg virus pseudotyped entry inhibition, cell reporter. 300,000 compounds, 1.8% hits; calls by dose curve; tested in HEK293 cells; also: potency is read from the fitted curve at half-maximal effect
# FMDV antiviral = foot and mouth disease virus antiviral activity; FMDV antiviral cell-based qHTS; Potency, µM (series often up to 57.9 µM), for inactives: top-dose activity change, negative = inhibition, hits mostly inhibitors; 410,000 compounds, 1.2% hits; calls by dose curve; tested in HEK293T cells; also: read-out not given here; potency is read from the fitted curve at half-maximal effect; nearly all actives have a fitted effect of over 45% in size
# HCMV antiviral = inhibitors of human cytomegalovirus; activity change, negative = inhibition, % at 57.5 µM; AID 1259415; HFF cells, HCMV-luciferase reporter, 72 h; active compounds read low; 410,000 compounds, 4.5% hits; in the data active = activity change below about -60%; inconclusive = no clear call, values can overlap the other calls; inactive = above about -39%
#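 Two compound doses tested in HFFs infected with HCMV-luciferase, MOI 1 PFU/cell, 72 h at 37C. Lysate luminescence read with OneGlo; data normalized against buffer-only and 10uM Salinomycin inhibitor controls.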
# HCV inh = inhibitors of hepatitis C virus infection | Huh7.5.1 HCVcc-Cre infection, luciferase reporter, 44 h | Potency, µM (highest dose often 41.8 µM), for the others: at the top dose activity change, negative = inhibition, most hits filed as inhibitors | 340,000 compounds, 3.4% hits | AID 651820; active = well fitted inhibition curve with a large enough effect; inconclusive = small, poorly fitted or top-dose-only effect, or another doubt; inactive = no such curve, though single readings can be large or run the other way; also: potency is read from the fitted curve at half-maximal effect
#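 Antiviral activity was scored by luciferase reporter output from cells infected with HCVcc-Cre (~0.5 moi) in presence of compound, 44 h infection period, cells seeded 1,000/well 4 h prior.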
# Lassa entry inh = inhibitors of Lassa virus binding or cell entry; Lassa virus pseudotype entry inhibition, cell reporter; Potency, µM (titrated, usually from 37.9 µM), inactives show top-dose activity change, negative = inhibition, most hits filed as inhibitors; 300,000 compounds, 1.2% hits; calls by dose curve; tested in HEK293 cells; also: potency is read from the fitted curve at half-maximal effect; nearly all actives have a fitted effect of over 50% in size
# Starred values were filed as active, the others as inactive; ? = inconclusive; nt = no result given; ! = not confirmed by another sample; [ ] = dose if it differs, or a comment. This is a sample that favours compounds with a hit; in the whole collection about 7.9% have one here. % is scaled to controls: 0 for no effect and ±100 for the full control effect.
SMILES,MARV entry inh,FMDV antiviral,HCMV antiviral,HCV inh,Lassa entry inh
COC(=O)c1ccc(-n2c(C)cc(C(=O)COC(=O)CNS(=O)(=O)c3ccc(C)cc3)c2C)cc1,-1%,-10%,-1,26%,-5%
Cc1ccc(S(=O)(=O)c2c(C)nn(C(C)(C)C)c2OC(=O)c2ccco2)cc1,?,13µM*,33,-4%,11µM*
CC(=O)c1ccc(N2C(=O)C3C(C2=O)C(C(=O)c2ccc(Cl)cc2)N2CCCC32)cc1 (centres undefined),?,?,27,-17%,-1%
CCn1c(=O)c2cc(C(=O)NCCN3CCOCC3)sc2c2ccccc21,nt,-1%,153,11µM*,nt
COc1ccc2c(c1)CCC(=O)C(C)CCO2 (centres undefined),nt,nt,4,nt,nt
CCOc1ccc(NC(=O)Nc2cccc(C(=O)O)c2)cc1,?,1.6µM*,22,-22%,?
CCCN(CCC)C(=O)Cn1c(=O)n(Cc2ccc(C(=O)NCCc3ccc(OC)c(OC)c3)cc2)c(=O)c2ccccc21,10%[46.1 µM],0%,5,nt,9%[46.1 µM]
CC(=O)Nc1ccc(NC(=O)Nc2cccc(Cl)c2)cc1,nt,16%,25,-25%,nt
CC(C)(C)c1cc(C(c2cccnc2)N2CCN(CCO)CC2)cc(C(C)(C)C)c1O (centres undefined),?,nt,-102*,10µM*,?
CCCCn1c(N)c(N(CC)C(=O)C2=COCCO2)c(=O)[nH]c1=O,30%,-8%,-13,-10%,0%[46.1 µM]
CCCCNS(=O)(=O)c1ccc2nc(SCC(=O)Nc3ccccc3Cl)[nH]c2c1,?,3%,-82*,13µM*,?
COCC1CCN(C(=O)c2cc(COc3ccc4ncccc4c3)on2)CC1,-19%[46.1 µM],?,-75*,1.1µM*,?
COc1ccc(NC(=O)Cn2cc(C#N)c3ccccc32)cc1,?,-8%,-10,1%,-3%
Cc1csc2c(=O)sc(NC(=O)c3cccs3)nc12,-12%[46.1 µM],-7%,-10,-9%,-1%
Cc1ccc(NC(=O)Cn2c(=O)ccn(Cc3ccccc3)c2=O)cc1S(=O)(=O)N1CCOCC1,nt,-29%,0,11µM*,nt
Cc1cc(-c2ccccc2)cc(-c2ccccc2)[n+]1CCc1ccccc1,nt,20µM*,-98*,?,nt
Cc1cc(Cl)ccc1NC(=O)CCS(=O)(=O)c1ccc2c(c1)CC(C)N2C(=O)C1CC1 (centres undefined),nt,-25%,-65*,nt,-1%[46.1 µM]
CCc1cc2c(nc1CC)CCN(CCC(C)=NOC[C@H]1O[C@H](c3ccccc3)C=C[C@H]1Oc1ccc(OC)cc1)C2,-25%[14.2 µM],nt,nt,nt,nt
O=C1C2C3C=CC(C3)C2C(=O)N1c1ccc(N2CCN(c3ccccn3)CC2)c([N+](=O)[O-])c1 (centres undefined),nt,?,-66*,10µM*,nt
CCN(c1ccccc1)S(=O)(=O)c1ccc(Cl)c(NC(=O)CNC(C)c2ccccc2)c1 (centres undefined),?,-28%,-8,?,?
COc1ccc2c(c1)CO[C@H]([C@H](O)CO)[C@H]2C=Cc1ccccc1,-6%[14.2 µM],nt,nt,nt,?
O=C(N/N=C/c1ccccc1)c1[nH]c2ccc(Br)cc2c1-c1ccccc1,?,10%,-99*,?,?
Cc1cccc(CNC(=O)c2ccc(NC(=O)N3CC(C)Sc4ccccc43)cc2)c1 (centres undefined),2%[46.1 µM],-18%,4,nt,-3%[46.1 µM]
Fc1cccc(-c2cc3nc4c(c(N5CCC6(CC5)OCCO6)n3n2)CCCC4)c1,?,nt,14,13µM*,3%
CCCc1nc([N+](=O)[O-])c(S(=O)(=O)c2ccccc2)n1CC(C)C,12µM*,?,-93*,?,?
SMILES,MARV entry inh,FMDV antiviral,HCMV antiviral,HCV inh,Lassa entry inh
O=C(NCCc1ccncc1)[C@@H]1[C@@H](CO)[C@@H]2Cn3c(ccc(-c4ccccc4)c3=O)[C@@H]2N1C(=O)C1CC1,nt,nt,9,nt,nt
CC1(c2nnc(-c3cccc(Cl)c3)o2)CC(c2cccc([N+](=O)[O-])c2)=NO1 (centres undefined),nt,-22%,-11,7.9µM*,nt
N=c1c2c(n(Cc3ccccc3)c3c1CCC3)CCC2,?,?,-97*,?,1.6µM*
CC(=O)N1CCSc2ccc(S(=O)(=O)Nc3cccc(C)c3)cc21,nt,-22%,?,14µM*,nt
CCN(CC)S(=O)(=O)c1cccc(C(=O)N[C@@H](C)c2nc3ccccc3[nH]2)c1,nt,nt,16,nt,nt
CC1=C(c2ccc(C(C)C)cc2)S(=O)(=O)N=C1N1CCN(c2ccccc2F)CC1,-23%[46.1 µM],6%,-62*,nt,-1%[46.1 µM]
CC1CCN(CCc2nc3cc(NC(=O)COc4ccccc4)ccc3n2C)CC1,nt,-1%,?,-15%,nt
COC(=O)c1c(OCc2cccnc2)cc(=O)n2c1CCN(C(=O)c1c3c(nn1C)CCCC3)CC2,nt,-17%,nt,nt,nt
CCCn1c(SCC(=O)C(C)(C)C)nc2ccccc21,-24%[46.1 µM],5%,-67*,1%,0%[46.1 µM]
CCOc1ccc(CC2c3cc(OCC)c(OCC)cc3CCN2C(=O)c2cc(OC)c(OC)c(OC)c2)cc1OCC (centres undefined),?,?,26,?,2.1µM*
COc1cc(/C=C/C(=O)N2CCCN(C(=O)/C=C/c3cc(OC)c(OC)c(OC)c3)CC2)cc(OC)c1OC,nt,-3%,37,5%,nt
CC(C)CN1CCN(Cc2cnc(-c3ccc(Cl)cc3)nc2)CC1CCO (centres undefined),nt,11%,40,?,nt
Cc1onc(-c2c(Cl)cccc2Cl)c1C(=O)Nn1cnnc1,19%,-11%,1,5%,2%
Cc1c(Cl)cccc1NC(=O)CNC(=O)c1ccccc1F,3%,3%,?,31%,15%
O=C(c1ccco1)N1CCN(C(=O)c2ccc(COc3ccc4c(c3)CCC4)o2)CC1,?,?,-16,?,14µM*
CCOC(=O)c1c(C)n(C)c2ccc(OC(C)C(=O)OC)cc12 (centres undefined),10%,-20%,45,?,-1%
CCN(CC)CCOC(=O)c1cc(Cl)c(N)cc1OC,13µM*!,-9%,-21,4.5µM*,?
CC1(C)Oc2ccc3ccc(=O)oc3c2[C@@H](O)[C@H]1O,nt,-15%,-24,3.2µM*,nt
COc1ccc(COC(=O)C2=C(C)NC(=O)NC2c2ccccc2)cc1 (centres undefined),-26%,-15%,3,-12%,?
C=C1CCC[C@]2(C)C[C@H]3OC(=O)C(CN(Cc4ccc(OC)c(OC)c4)CC(C)O)[C@H]3CC12 (some centres undefined),nt,?,-99*,-27%,nt
CC(NC(=O)CSC(=S)N1CCCC1)c1ccc(S(N)(=O)=O)cc1 (centres undefined),18%,-4%,-23,8%,11%
O=C(N/N=C/c1cn(-c2cccs2)nc1-c1ccccc1)c1ccccc1O,16µM*,20µM*,-14,?,13µM*
CN(C)CC(=O)N1[C@@H]2c3ccc(C4=CCCCC4)c(=O)n3C[C@H]1[C@H](CO)[C@H]2C(=O)NCC1CC1,nt,nt,-16,nt,nt
Cc1ccc(-c2nnc(Nc3ccc(OC(F)(F)Cl)cc3)c3ccccc23)cc1S(=O)(=O)NC(C)(C)CO,?,14%,-95*,nt,-9%[46.1 µM]
